Screens (PubChem)
HEK293 tox: kills HEK 293 cells. AID 1345083. actives 6.6% (n = 94,000). HEK 293 viability, ATP luminescence (CellTiter-Glo), 48-72 h. Potency, µM (titrated, usually from 115 µM), inactives show at the highest dose activity change, negative = cytotoxicity, most hits filed as inhibitors; note: % is set by controls: 0 for no effect and ±100 for the full control effect; nearly all actives have a fitted effect of over 60% in size
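qHTS cytotoxicity; HEK 293, 250 cells/well; compound pinned; 48 or 72 hr, 37 degree Celsius, 5% CO2, 95% humidity; CellTiter-Glo, 10 min RT; luminescence (ATP).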
hNpr1 antagonist: antagonists of human natriuretic peptide receptor Npr1; P16066; AID 1347048; HEK293 hNpr1 GloSensor cGMP, ANP-stimulated luminescence; actives 1.6% (n = 76,000); Potency, µM (titrated, usually from 46.3 µM), for the others: at the highest dose activity change, negative = inhibition, actives largely listed as inhibitors; calls by dose curve; note: % is set by controls: 0 for no effect and ±100 for the full control effect; nearly all actives have a fitted effect of over 60% in size
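Compound pre-incubated 30 min at room temperature on GloSensor-loaded HEK293 cells stably carrying hNpr1 and the pGS-40F cGMP biosensor. Stimulation uses hNppA at 0.1 nM final; luminescence is taken at baseline and 20 min post-agonist.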
NIH3T3 tox: NIH 3T3 cell cytotoxicity; NIH 3T3 viability, CellTiter-Glo ATP luminescence, 48-72 h; Potency, µM (titrated, usually from 96.7 µM), for the others: at the highest dose activity change, negative = cytotoxicity, hits mostly inhibitors; actives 4.3% (n = 94,000); note: % is set by controls: 0 for no effect and ±100 for the full control effect; nearly all actives have a fitted effect of over 55% in size
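Cytotoxicity is measured as loss of cellular ATP: NIH 3T3 cells (400/well) are exposed to compound for 48 or 72 hr at 37 °C, then CellTiter-Glo luminescence is imaged after 10 min at room temperature.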
FLuc inh: inhibitors of firefly (Photinus pyralis) luciferase | Potency, µM (top dose mostly 115 µM), most hits filed as inhibitors | purified P. pyralis luciferase, luminescence, biochemical | actives 2.5% (n = 76,000) | AID 1347043 | P08659; note: % is set by controls: 0 for no effect and ±100 for the full control effect; nearly all actives have a fitted effect of over 65% in size
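Biochemical qHTS: compound (6-point titration) added to 10uM D-luciferin plus 10uM ATP in Tris acetate pH 7.5 buffer with Mg, Tween-20 and BSA, then purified enzyme at 10nM; light output imaged.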
Npr1 antag conf: hNpr1 antagonism, confirmation assay | shares compounds with hNpr1 antagonist | HEK293 hNpr1 cGMP GloSensor luminescence, ANP-stimulated | Potency, µM (highest dose often 57.6 µM), without a hit: top-dose activity change, negative = inhibition, usual class: inhibitors | actives 76% (n = 1,400) | AID 1347044; calls by dose curve; note: nearly all actives have a fitted effect of over 70% in size
NPR2 antag: antagonizes human Npr2, subtype selectivity check; shares compounds with hNpr1 antagonist; AID 1347046; Potency, µM (top dose mostly 57.6 µM), for inactives: at the highest dose activity change, negative = inhibition, most hits filed as inhibitors; actives 67% (n = 1,400); HEK293 hNpr2 GloSensor cGMP luminescence, CNP-stimulated; calls by dose curve; note: nearly all actives have a fitted effect of over 70% in size
FLuc counter: FLuc enzyme inhibition, Npr1 counter-screen; actives 0.7% (n = 1,400); purified FLuc enzyme, luminescence, Km substrate; Potency, µM (titrated, usually from 57.6 µM), without a hit: at the top dose activity change, negative = inhibition, usual class: inhibitors; AID 1347047; shares compounds with hNpr1 antagonist; note: series mostly up to about 58 µM; 0% is about no effect
GloSensor cGMP: control cell line activity, Npr1 antagonist counter-screen; shares compounds with hNpr1 antagonist; AID 1347051; actives 69% (n = 1,400); HEK293 GloSensor cGMP, SNP-stimulated, luminescence; Potency, µM (top dose mostly 57.6 µM), inactives show at the top dose activity change, negative = inhibition, actives largely listed as inhibitors; calls by dose curve; note: % is set by controls: 0 for no effect and ±100 for the full control effect; nearly all actives have a fitted effect of over 70% in size
Starred values were filed as active, the others as inactive; [ ] = remark or other dose. Compounds with a hit are over-represented: about 11% of the library has one in this group of screens. Unless noted, calls come from the whole dose curve; as a rule, active = well fitted curve in the direction sought with a large enough effect; inconclusive = small, poorly fitted or top-dose-only effect, or another doubt; inactive = no such curve, though single readings can be large; an effect the other way counts as inactive or inconclusive. Potency is the fitted concentration of half-maximal effect.

What do the screens show for `CNC1CNC(=O)c2cc(-c3ccc(OC)cc3)nn21` (stereo not given)?
HEK293 tox: inactive; hNpr1 antagonist: 1%; NIH3T3 tox: inactive; FLuc inh: inconclusive

Results for Fc1ccc(OC2CN(Cc3cncs3)C2)cc1F ?
HEK293 tox: inconclusive; hNpr1 antagonist: -12%[70.6 µM]; NIH3T3 tox: -23%[138 µM]; FLuc inh: inactive

How did CNC(=O)c1cc(C2CC2)nc2c1c(C1CCCN(C(=O)c3ccccn3)C1)nn2C (stereo not given) do in these assays?
HEK293 tox: 2%; NIH3T3 tox: -19%

Results for CCOC(=O)C1CCN(C(=O)CC(c2ccc3c(c2)OCO3)c2c[nH]c3ccccc23)CC1 (stereo not given) ?
HEK293 tox: inconclusive; hNpr1 antagonist: 0%; NIH3T3 tox: inconclusive; FLuc inh: inactive

How did COc1ccc(OC)c(S(=O)(=O)N[C@H]2CO[C@H]3[C@@H]2OC[C@H]3OC(=O)Nc2cccc(C(F)(F)F)c2)c1 do in these assays?
HEK293 tox: inconclusive; hNpr1 antagonist: 13µM*; NIH3T3 tox: inconclusive; FLuc inh: inactive; Npr1 antag conf: 27µM*; NPR2 antag: 22µM*; FLuc counter: 2%; GloSensor cGMP: 27µM*

What do the screens show for `COc1nccc(N2CCC(CC(=O)N(C)CCCc3c(C)nn(C)c3C)CC2)n1`?
HEK293 tox: inconclusive; hNpr1 antagonist: 11µM*; NIH3T3 tox: inconclusive; FLuc inh: inactive; Npr1 antag conf: 22µM*; NPR2 antag: inconclusive; FLuc counter: 1%; GloSensor cGMP: 19µM*

How did N#Cc1cccc(CN[C@H]2CO[C@H]3[C@@H]2OC[C@H]3OC(=O)Nc2ccc(Oc3ccccc3)cc2)c1 do in these assays?
HEK293 tox: inconclusive; hNpr1 antagonist: 18µM*; NIH3T3 tox: inconclusive; FLuc inh: inactive; Npr1 antag conf: 22µM*; NPR2 antag: 22µM*; FLuc counter: -9%; GloSensor cGMP: 19µM*

What do the screens show for `CCc1noc(CC2CCOC3(CCN(S(=O)(=O)c4cccc(Cl)c4)CC3)C2)n1` (stereo not given)?
HEK293 tox: inconclusive; hNpr1 antagonist: 10µM*; NIH3T3 tox: inconclusive; FLuc inh: inactive; Npr1 antag conf: 22µM*; NPR2 antag: inconclusive; FLuc counter: -2%; GloSensor cGMP: 22µM*

Results for CCN1C[C@H]2COc3cc(OC)ccc3[C@H]2N(C(=O)CC2CCCC2)CCC1=O ?
HEK293 tox: -8%; NIH3T3 tox: inconclusive

What do the screens show for `Cc1cccc(-n2ncc3c2CCCC3NC(=O)c2c(F)ccc(F)c2F)c1C` (stereo not given)?
HEK293 tox: -66%; hNpr1 antagonist: 5µM*; NIH3T3 tox: inconclusive; FLuc inh: inactive; Npr1 antag conf: 11µM*; NPR2 antag: 11µM*; FLuc counter: 1%; GloSensor cGMP: 8.6µM*

How did O=C(NCCNC(=O)c1cccc(-c2ccsc2)c1)c1ccc(Cl)nc1 do in these assays?
HEK293 tox: -6%; NIH3T3 tox: -1%

How did Cc1ccc(CN2CC(Oc3ccc(-c4noc(-c5cccnc5)n4)cc3)C2)o1 do in these assays?
HEK293 tox: inconclusive; hNpr1 antagonist: 13µM*; NIH3T3 tox: inconclusive; FLuc inh: inactive; Npr1 antag conf: 19µM*; NPR2 antag: 24µM*; FLuc counter: inconclusive; GloSensor cGMP: 22µM*

How did CCc1cc(N2CCCC(C(=O)c3sccc3C)C2)ncn1 (stereo not given) do in these assays?
HEK293 tox: 32µM*; hNpr1 antagonist: 7.1µM*; NIH3T3 tox: -39%; FLuc inh: inactive; Npr1 antag conf: 7.7µM*; NPR2 antag: 12µM*; FLuc counter: 3%; GloSensor cGMP: 7.7µM*

Results for Cc1nn2c(c1-c1ccccc1OCc1ccccc1)N(C(=O)Cc1ccc3c(c1)OCO3)CCC2 ?
HEK293 tox: 79µM*; hNpr1 antagonist: 8.9µM*; NIH3T3 tox: 13µM*; FLuc inh: inactive; Npr1 antag conf: 11µM*; NPR2 antag: 6.1µM*; FLuc counter: 1%; GloSensor cGMP: -1%

Results for COc1ccc(CC(=O)NC2CCN(c3cc(-c4ccc(F)cc4)[nH]n3)C2)cc1OC (stereo not given) ?
HEK293 tox: inconclusive; hNpr1 antagonist: 13µM*; NIH3T3 tox: inconclusive; FLuc inh: inactive; Npr1 antag conf: 22µM*; NPR2 antag: 22µM*; FLuc counter: -1%; GloSensor cGMP: 24µM*

What do the screens show for `CCOc1cc(C(=O)NC2CCN(c3cc(-c4ccccc4)[nH]n3)C2)cc(OCC)c1OCC` (stereo not given)?
HEK293 tox: inconclusive; hNpr1 antagonist: 3%; NIH3T3 tox: inconclusive; FLuc inh: inactive

What do the screens show for `O=[S+]([O-])(Nc1ccccc1)c1ccc2c(c1)OCCN(Cc1cccnc1)C2`?
HEK293 tox: inconclusive; hNpr1 antagonist: 22µM*; NIH3T3 tox: inconclusive; FLuc inh: inactive; Npr1 antag conf: 40µM*; NPR2 antag: inconclusive; FLuc counter: 6%[86.2 µM]; GloSensor cGMP: 40µM*

How did COc1ccc(-c2noc(-c3nc(-c4ccccc4OC)no3)n2)cc1OC do in these assays?
HEK293 tox: -8%; hNpr1 antagonist: 3%; NIH3T3 tox: inactive; FLuc inh: inactive

How did O=C(Cn1nc2c(cc1=O)CCCCC2)NC1CCN(Cc2ccc(F)cc2)CC1 do in these assays?
HEK293 tox: 8%; hNpr1 antagonist: 3%; NIH3T3 tox: inactive; FLuc inh: inactive

What do the screens show for `COCCn1c(=O)n([C@H]2CCCN(C(=O)c3nn(C)c4ccccc34)C2)c2ncccc21`?
HEK293 tox: inconclusive; hNpr1 antagonist: 10%; NIH3T3 tox: -23%; FLuc inh: inactive

What do the screens show for `Nc1ncccc1CN1CCC2(CC1)COCCN2C(=O)OCc1ccccc1`?
HEK293 tox: inconclusive; hNpr1 antagonist: 7.9µM*; NIH3T3 tox: inconclusive; FLuc inh: inactive; Npr1 antag conf: 11µM*; NPR2 antag: 11µM*; FLuc counter: 2%[86.2 µM]; GloSensor cGMP: 11µM*
